Measurements from the supplement of paper PMC7156485.

tested on: TDF; assay: H1.0 immunofluorescence intensity relative to DMSO (% of DMSO); higher = stronger H1.0 induction, active = 120 or more; details: concentration: 10 µM; 24 h
Summary of the method: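 For HCC1569 and TDF cells, compounds at 10 µM were applied for 24 h at 37 °C in triplicate in 384-well plates. Cells were fixed in 3.7% formaldehyde, stained for H1.0 and with DAPI, and imaged at ×10 over six fields per well. The endpoint, H1.0 nuclear intensity or cell number, is shown as percent of the plate control using the median of replicates. Positional effects were smoothed for HCC1569 only.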
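Note: TDF is a line of transformed human dermal fibroblasts of mesenchymal origin.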

Row | SMILES | H1.0 immunofluorescence intensity
1 | CCCCCCCCCCCCCCCCCC(=O)O [Octadecanoic acid] | 104 (inactive)
2 | CN(C)c1cc2c(Nc3ccc4c(cnn4Cc4ccccc4)c3)ncnc2cn1 | 113 (inactive)
3 | O=C(O)C=CC(=O)O.c1cnc(N2CCN(Cc3ccc4c(c3)OCO4)CC2)nc1 [Piribedil maleate] | 93.8 (inactive)
4 | CNCCCC12CCC(c3ccccc31)c1ccccc12.Cl [Maprotiline hydrochloride] | 106 (inactive)
5 | CC(=O)Nc1nnc(S(N)(=O)=O)s1 [Acetazolamide] | 86.9 (inactive)
6 | O=C(O)c1cccnc1C(=O)O [Quinolinic acid] | 90.7 (inactive)
7 | C=CC1CN2CCC1CC2C(O)c1ccnc2ccc(OC)cc12.Cl.O.O (stereo not drawn) | 98.1 (inactive)
8 | CCC(C)N(C)C(=O)c1cc2ccccc2c(-c2ccccc2Cl)n1 (stereo not drawn) | 90.8 (inactive)
9 | CC(C)N(CCC(=O)c1ccc2ccccc2c1)Cc1ccccc1.Cl [JAK3 Inhibitor IV] | 96.1 (inactive)
10 | CCC(c1ccc(O)cc1)C(CC)c1ccc(O)cc1 (stereo not drawn) [Hexestrol] | 94.1 (inactive)
11 | CC(=O)C(C)=NO [2,3-Butanedione monoxime] | 106 (inactive)
12 | NC(N)=NC(CCC(=O)O)C(=O)O (stereo not drawn) [alpha-Guanidinoglutaric acid] | 92.6 (inactive)
13 | CCC1(O)CC2CN(CCc3c([nH]c4ccccc34)C(C(=O)OC)(c3cc4c(cc3OC)N(C)C3C(O)(C(=O)OC)C(OC(C)=O)C5(CC)C=CCN6CCC43C65)C2)C1 (stereo not drawn) [Vinblastine] | 161 (active)
